The nature of assay [1]: inhibitors of TNFa-induced NFkB p65 translocation, primary screen, imaging, HUVEC, MLSMR starter and 10KST1 sets (AID 438;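 active = inhibition above 20% together with a positive visual image hit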;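 also: compound added about 3h40 before a 20 min TNFalpha stimulation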;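 as to inhibition: signal is the nuclear over cytoplasmic p65 intensity ratio per well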). The note with it: HUVEC TNFa-induced p65 nuclear translocation; cell count: measured here: nuclei count (cytotoxicity indicator), at 2.08 µM; inhibition: at 2 µM, stronger effect = higher value, 0% TNFa-plus-vehicle, 100% no-TNFa wells.
Assay [2] in a line: reduction of polyQ htt aggregates in cells – imaging, exon1htt(103Q)mCFP cells, high-content imaging, primary screen (AID 483;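 active = visual image review flags a hit and inhibition of aggregation exceeds 20%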;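 also: compound exposure lasted 3 days before fixation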;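 as to nuclei count: percent of the per-plate median nuclei count of sample wells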). The note with it: exon1htt(103Q)mCFP cell line, aggregate imaging, at 2 µM; inhibition of aggregation: stronger effect = higher value; nuclei count: measured here: cell count, toxicity.
Assay [3] in a line: endothelial E-selectin expression blockers – imaging, HUVEC, immunofluorescence, MLSMR starter and 10KST1 sets, primary screen (AID 487;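 active = visually confirmed hit in the image check and inhibition above 20%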;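 as to inhibition: signal is fraction of cell area covered by stained E-selectin grains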;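 as to nuclei count: 100% = median nuclei count of all wells on the same plate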). The following applies: HUVEC TNFalpha-induced E-selectin immunofluorescence imaging, at 2 µM; inhibition: stronger effect = higher value; nuclei count: measured here: cell number, toxicity.
Assay [4] deals with Voltage-gated potassium channel subunit beta-2 (Rattus norvegicus) (UniProt P62483). The assay is described as follows: inhibitors of rat Kvbeta2 reductase activity – biochemical, NADPH fluorescence, primary screen (AID 622;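 active = fluorescence slope higher than the sample average by over 3 SD, cut at about -0.22 in these data, passing the limit was not always enough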;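 also: slope of raw intensity against log time taken from 70 to 1610 s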). The following applies: recombinant KvBeta, 4-cyanobenzaldehyde reduction, at 10 µM, stronger effect = higher value.
For assay [5] the target is unchanged. Put plainly: enhancers of rat Kvbeta2 NADPH turnover – biochemical, NADPH fluorescence, primary screen (AID 623;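 active = NADPH fluorescence slope more negative than the mean of all samples by about 3 SD, 99.7% confidence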;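 also: fluorescence intensity change per second fitted from 20 to 320 s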). The following applies: Recombinant KvBeta, NADPH fluorescence decrease slope, 10 min; at 10 µM; stronger effect = lower value.
Assay [6] addresses Alpha-2C adrenergic receptor (Homo sapiens) (UniProt P18825). Put plainly: compounds altering alpha2C-coupled GIRK flux – cell-based, HEK293 alpha2C/GIRK1/2, thallium flux, primary screen (AID 624;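 active = fluorescence slope after compound addition differing from the mean of all screened samples at 99.7% confidence, in either direction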;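 also: slope of fluorescence ratio to pre-addition baseline per second over 15 to 24 s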). The following applies: thallium flux BTC fluorescence, at 10 µM, actives lie on both sides.
Assay [7] in a line: blockers of RIG-like receptor reporter activation – cell-based, Sendai virus stimulus, luciferase, 10K MLSCN set, TLR/RLR signaling modifier project, primary screen (AID 602276;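 active = inhibition at or above 50% at 10 µM; inactive = inhibition below 50%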;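 also: firefly luciferase from ISG56 promoter only with Renilla not read in this screen; 0% = Sendai virus plus DMSO and 100% = medium plus DMSO without virus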). The note with it: HEK293 RL24 IRF3 luciferase reporter, at 10 µM, stronger effect = higher value. (Reporter assays use an easily measured gene product as a stand-in for the process of interest.)
Assay [8] is described as follows: TLR3 IRF3 reporter activation blockers – cell-based, poly I:C stimulus, luciferase, 10K MLSCN set, primary screen (AID 602277). The following applies: HEK293-TLR3 RL24 IRF3 luciferase reporter, at 10 µM, stronger effect = higher value.

Calls of active or inactive are those of the source.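 The calls were made as follows, unless noted: active = inhibition of the reporter signal at or above 50%; inactive = inhibition below 50%.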

Broadly, the inhibition is the change of the read-out against control, counted positive when it falls.

Sequence of Alpha-2C adrenergic receptor (Homo sapiens) (P18825 whole entry, looked up): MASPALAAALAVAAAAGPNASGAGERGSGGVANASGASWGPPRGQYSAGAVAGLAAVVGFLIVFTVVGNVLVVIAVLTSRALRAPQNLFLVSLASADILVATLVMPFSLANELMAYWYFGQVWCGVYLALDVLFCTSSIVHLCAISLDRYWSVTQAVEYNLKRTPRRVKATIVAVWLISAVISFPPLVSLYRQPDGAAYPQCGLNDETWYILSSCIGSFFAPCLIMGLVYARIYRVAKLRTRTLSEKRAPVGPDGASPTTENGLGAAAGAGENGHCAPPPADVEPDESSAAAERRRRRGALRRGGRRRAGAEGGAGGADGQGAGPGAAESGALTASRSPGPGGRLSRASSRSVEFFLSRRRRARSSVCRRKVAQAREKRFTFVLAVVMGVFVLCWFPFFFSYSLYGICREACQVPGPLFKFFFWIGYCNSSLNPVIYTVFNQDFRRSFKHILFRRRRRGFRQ
Sequence of Voltage-gated potassium channel subunit beta-2 (Rattus norvegicus) (P62483 whole entry, looked up): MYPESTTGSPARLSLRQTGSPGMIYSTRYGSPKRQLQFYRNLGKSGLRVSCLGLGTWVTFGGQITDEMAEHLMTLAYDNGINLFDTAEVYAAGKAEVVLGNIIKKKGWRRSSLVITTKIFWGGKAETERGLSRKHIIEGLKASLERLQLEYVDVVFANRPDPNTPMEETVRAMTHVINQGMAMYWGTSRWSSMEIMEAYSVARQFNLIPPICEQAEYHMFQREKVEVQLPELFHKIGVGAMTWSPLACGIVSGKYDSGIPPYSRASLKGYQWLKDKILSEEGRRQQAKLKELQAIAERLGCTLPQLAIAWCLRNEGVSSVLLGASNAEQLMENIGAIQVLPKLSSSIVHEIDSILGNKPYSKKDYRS

As to `COc1ccccc1N1CCN(C/C(O)=C(\C#N)c2nc(-c3ccccc3)cs2)CC1`, the cell count in assay [1] came out at 475. For the same compound, the inhibition in assay [1] was -3.4% (inactive); in assay [3] it was -33.4% (inactive); in assay [7] it was -9.12% (inactive); in assay [8], -1.83% (inactive). In addition, the inhibition of aggregation in assay [2] is -1.4% (inactive). The nuclei count in assay [2] is 114%; in assay [3], 119%. Moreover, the fluorescence slope in assay [4] was -0.56 (inactive). For the same compound, the NADPH fluorescence slope in assay [5] is 4.6e-05 (inactive). For the same compound, the slope in assay [6] is 0.00548 (inactive).

On to `CN(C)S(=O)(=O)N1CCN(C(=O)N(c2ccccc2)c2ccccc2)CC1`, for which the cell count in assay [1] worked out at 352. Besides, the inhibition in assay [1] is -3.3% (inactive); in assay [3], -122% (inactive); in assay [7], -19.7% (inactive); in assay [8], -15.1% (inactive). Moreover, the inhibition of aggregation in assay [2] is 0% (inactive). Besides, the results for the nuclei count in assay [2] and in assay [3] were 108% and 117%, respectively. In addition, the fluorescence slope in assay [4] is -0.366 (inactive). Also, the NADPH fluorescence slope in assay [5] was -2e-09 (inactive). Besides, in assay [6], the slope was 0.00704 (inactive).

On to `CN(C)S(=O)(=O)N1CCN(S(=O)(=O)c2ccc(F)cc2)CC1`, for which, in assay [1], the cell count is 787. Further, the inhibition in assay [1] was 3.6% (inactive); in assay [3], -118% (inactive); in assay [7], -20.1% (inactive); in assay [8] it was -21% (inactive). Besides, the inhibition of aggregation in assay [2] is -7% (inactive). Also, the figures for the nuclei count in assay [2] and in assay [3] were 103% and 141%, respectively. In addition, the fluorescence slope in assay [4] is -0.436 (inactive). Further, the NADPH fluorescence slope in assay [5] was -9.3e-07 (inactive). Besides, the slope in assay [6] was 0.00495 (inactive).

Regarding `Cc1ccc(S(=O)(=O)N2CCN(C(=O)CN3CCOCC3)C2C(C)C)cc1` (centres undefined), in assay [1], the cell count turned out to be 309. Further, the inhibition in assay [1] was -5% (inactive); in assay [3], -99.4% (inactive); in assay [7] it was 4.53% (inactive); in assay [8], 12.9% (inactive). Moreover, the inhibition of aggregation in assay [2] is -6.9% (inactive). The nuclei count in assay [2] and in assay [3] was 105% in each case. In addition, the fluorescence slope in assay [4] was -0.621 (inactive). Moreover, the NADPH fluorescence slope in assay [5] was 6.8e-06 (inactive). Besides, in assay [6], the slope was 0.0064 (inactive).

For `CC(=O)c1c(O)cc(C)n(Nc2nc(C)cc(C)n2)c1=O`, the cell count in assay [1] came out at 625. The inhibition in assay [1] was -12.1% (inactive); in assay [3] it was 28.7% (inactive); in assay [7], -1.56% (inactive); in assay [8], -18.7% (inactive). Further, the inhibition of aggregation in assay [2] was -23.4% (inactive). Moreover, the nuclei count in assay [2] was 91.3%; in assay [3] it was 91.8%. In addition, the fluorescence slope in assay [4] was -0.343 (inactive). The NADPH fluorescence slope in assay [5] is -5.3e-05 (inactive). Further, the slope in assay [6] is 0.00406 (inactive).

For the compound `CCn1c(SCC(=O)Nc2nc(C)cs2)nnc1-c1ccco1`, the cell count in assay [1] came out at 339. Besides, the inhibition was 0.4% (inactive) in assay [1], -93.6% (inactive) in assay [3], 8.27% (inactive) in assay [7] and 23.4% (inactive) in assay [8]. The inhibition of aggregation in assay [2] is -8.5% (inactive). Further, the nuclei count in assay [2] and in assay [3] was 114% throughout. In assay [4], the fluorescence slope is -0.316 (inactive). Also, in assay [5], the NADPH fluorescence slope was -2.7e-05 (inactive). The slope in assay [6] is 0.00755 (inactive).

`COc1ccc2c(c1)C1(Nc3ccccc3-c3nc4ccccc4n31)C(=O)N2` (centres undefined): in assay [1], the cell count was found to be 240. The inhibition was 5.7% (inactive) in assay [1], 13.2% (inactive) in assay [3], 17.4% (inactive) in assay [7] and 36.3% (inactive) in assay [8]. The inhibition of aggregation in assay [2] was 11.7% (inactive). Also, the nuclei count in assay [2] amounted to 78%; in assay [3] it was 110%. For the same compound, the fluorescence slope in assay [4] was -0.493 (inactive). Also, in assay [5], the NADPH fluorescence slope is -4.6e-05 (inactive). Also, in assay [6], the slope was 0.00486 (inactive).

On to `COc1ccc(S(=O)(=O)NCc2ccc(C(=O)O)cc2)cc1`, for which the cell count in assay [1] came out at 375. Further, the inhibition is 2.2% (inactive) in assay [1], -91.6% (inactive) in assay [3], 9.81% (inactive) in assay [7] and 17.1% (inactive) in assay [8]. The inhibition of aggregation in assay [2] is -11.9% (inactive). Also, the nuclei count in assay [2] was determined as 55.2%; in assay [3], 93.9%. In addition, in assay [4], the fluorescence slope was -0.624 (inactive). The NADPH fluorescence slope in assay [5] was -2.6e-05 (inactive). Besides, in assay [6], the slope was 0.0062 (inactive).

As for `Cn1c(C(=O)NCCCN2CCN(c3ccc(F)cc3)CC2)cc2c(=O)n(C)c3ccccc3c21`, in assay [1], the cell count came to 655. Besides, the inhibition is 1.1% (inactive) in assay [1], -73.4% (inactive) in assay [3], 6.19% (inactive) in assay [7] and 39.1% (inactive) in assay [8]. The inhibition of aggregation in assay [2] was 6.5% (inactive). The nuclei count worked out at 107% in assay [2] and 118% in assay [3]. In addition, the fluorescence slope in assay [4] is -0.42 (inactive). Also, the NADPH fluorescence slope in assay [5] was -6.1e-05 (inactive). Moreover, in assay [6], the slope is 0.00607 (inactive).

Regarding `CCn1c(CCNC(=O)c2cccs2)nnc1SCC(=O)c1ccc(OC)cc1`, the cell count in assay [1] came to 263. The inhibition in assay [1] is 0.8% (inactive); in assay [3] it was -94.1% (inactive); in assay [7] it was -4.44% (inactive); in assay [8] it was -7.83% (inactive). In addition, the inhibition of aggregation in assay [2] was -4.7% (inactive). For the same compound, the nuclei count in assay [2] was 99.7%; in assay [3], 115%. Besides, in assay [4], the fluorescence slope is -0.398 (inactive). Further, the NADPH fluorescence slope in assay [5] was 2.4e-05 (inactive). In addition, the slope in assay [6] was 0.00289 (inactive).

For `Cc1ccc2nc(-c3ccc(S(=O)(=O)N4CCOCC4)cc3)cn2c1`, the cell count in assay [1] amounted to 591. Moreover, the inhibition in assay [1] was -9.3% (inactive); in assay [3], 7.4% (inactive); in assay [7], 5.63% (inactive); in assay [8], -13.9% (inactive). Moreover, the inhibition of aggregation in assay [2] is -9.3% (inactive). Besides, the nuclei count in assay [2] turned out to be 96.7%; in assay [3] it was 89.1%. In addition, the fluorescence slope in assay [4] is -0.0874 (active). Further, the NADPH fluorescence slope in assay [5] is 1e-05 (inactive). The slope in assay [6] is 0.00713 (inactive).

On to `OCc1nc2ccccc2n1CCCOc1ccccc1`, for which the cell count in assay [1] was 291. Moreover, the inhibition is -6% (inactive) in assay [1], -17.2% (inactive) in assay [3], -34.5% (inactive) in assay [7] and -119% (inactive) in assay [8]. Further, the inhibition of aggregation in assay [2] is 11.9% (inactive). Besides, the nuclei count in assay [2] amounted to 87%; in assay [3] it was 96.5%. Further, in assay [4], the fluorescence slope was -0.382 (inactive). For the same compound, the NADPH fluorescence slope in assay [5] is -5.7e-05 (inactive). Also, the slope in assay [6] was 0.00561 (inactive).

On to `COc1ccc(S(=O)(=O)NCC(c2cccnc2)N2CCN(C)CC2)cc1C` (centres undefined), for which the cell count in assay [1] was determined as 600. Further, the inhibition was -1.8% (inactive) in assay [1], 2% (inactive) in assay [3], 4.66% (inactive) in assay [7] and 29.1% (inactive) in assay [8]. Further, in assay [2], the inhibition of aggregation was -1.7% (inactive). In addition, the nuclei count in assay [2] was found to be 84.8%; in assay [3], 105%. Moreover, the fluorescence slope in assay [4] is -0.586 (inactive). Besides, the NADPH fluorescence slope in assay [5] was -1.6e-05 (inactive). Also, in assay [6], the slope is 0.00609 (inactive).

On to `O=C(CCN1C(=O)c2ccccc2C1=O)Nc1ccc(F)cc1`, for which the cell count in assay [1] was determined as 442. The inhibition in assay [1] is 4.9% (inactive); in assay [3], 14.4% (inactive); in assay [7], 9.91% (inactive); in assay [8], 13.8% (inactive). In addition, the inhibition of aggregation in assay [2] is -0.3% (inactive). Besides, the nuclei count in assay [2] worked out at 117%; in assay [3], 109%. Also, the fluorescence slope in assay [4] was -0.375 (inactive). Further, in assay [5], the NADPH fluorescence slope was 4.4e-06 (inactive). Also, in assay [6], the slope is 0.00394 (inactive).
